# Measurements: PubChem BioAssay (Tox21)
# Values without a mark were called inactive. Inconclusive results are not listed. Entries that show only a call come without a potency. Active and inactive are the calls of the source. Unless noted, the call rests on the fitted dose curve.
# How the values were obtained:
# Aromatase (Homo sapiens) = Aromatase (Homo sapiens) (UniProt P11511); experiment: qHTS assay to identify aromatase inhibitors (AID 743083; active means well fitted curve in the direction sought with a large enough effect in the repeat runs; an effect the other way counts as inactive or inconclusive; further: nearly all actives have a fitted effect of over 55% in size; further: potency means the concentration at half of the fitted maximal effect)
# Aromatase (Homo sapiens), sequence (P11511 whole entry, looked up): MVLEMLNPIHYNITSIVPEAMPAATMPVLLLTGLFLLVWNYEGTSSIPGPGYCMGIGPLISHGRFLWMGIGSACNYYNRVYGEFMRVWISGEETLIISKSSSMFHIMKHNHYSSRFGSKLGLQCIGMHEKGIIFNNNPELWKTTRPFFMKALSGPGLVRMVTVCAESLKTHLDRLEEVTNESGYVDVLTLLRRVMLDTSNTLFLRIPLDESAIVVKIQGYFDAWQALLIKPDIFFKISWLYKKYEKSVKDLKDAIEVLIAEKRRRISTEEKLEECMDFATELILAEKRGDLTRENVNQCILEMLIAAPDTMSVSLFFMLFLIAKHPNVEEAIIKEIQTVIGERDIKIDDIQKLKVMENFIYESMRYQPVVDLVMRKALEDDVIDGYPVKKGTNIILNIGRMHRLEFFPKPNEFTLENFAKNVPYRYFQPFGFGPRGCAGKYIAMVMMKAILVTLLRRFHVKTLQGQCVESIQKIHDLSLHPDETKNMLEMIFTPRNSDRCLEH
# [1] = target: Aryl hydrocarbon receptor (Homo sapiens) (UniProt P35869); experiment: qHTS assay to identify small molecule that activate the aryl hydrocarbon receptor (AhR) signaling pathway (AID 743085; active means well fitted curve in the direction sought with a large enough effect in the repeat runs; an effect the other way counts as inactive or inconclusive; further: nearly all actives have a fitted effect of over 15% in size; further: potency means the concentration at half of the fitted maximal effect;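 on activation: HG2L7.5c1 human HepG2 liver cells with stably integrated DRE-driven firefly reporter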)
# Aryl hydrocarbon receptor (Homo sapiens), sequence (P35869 whole entry, looked up): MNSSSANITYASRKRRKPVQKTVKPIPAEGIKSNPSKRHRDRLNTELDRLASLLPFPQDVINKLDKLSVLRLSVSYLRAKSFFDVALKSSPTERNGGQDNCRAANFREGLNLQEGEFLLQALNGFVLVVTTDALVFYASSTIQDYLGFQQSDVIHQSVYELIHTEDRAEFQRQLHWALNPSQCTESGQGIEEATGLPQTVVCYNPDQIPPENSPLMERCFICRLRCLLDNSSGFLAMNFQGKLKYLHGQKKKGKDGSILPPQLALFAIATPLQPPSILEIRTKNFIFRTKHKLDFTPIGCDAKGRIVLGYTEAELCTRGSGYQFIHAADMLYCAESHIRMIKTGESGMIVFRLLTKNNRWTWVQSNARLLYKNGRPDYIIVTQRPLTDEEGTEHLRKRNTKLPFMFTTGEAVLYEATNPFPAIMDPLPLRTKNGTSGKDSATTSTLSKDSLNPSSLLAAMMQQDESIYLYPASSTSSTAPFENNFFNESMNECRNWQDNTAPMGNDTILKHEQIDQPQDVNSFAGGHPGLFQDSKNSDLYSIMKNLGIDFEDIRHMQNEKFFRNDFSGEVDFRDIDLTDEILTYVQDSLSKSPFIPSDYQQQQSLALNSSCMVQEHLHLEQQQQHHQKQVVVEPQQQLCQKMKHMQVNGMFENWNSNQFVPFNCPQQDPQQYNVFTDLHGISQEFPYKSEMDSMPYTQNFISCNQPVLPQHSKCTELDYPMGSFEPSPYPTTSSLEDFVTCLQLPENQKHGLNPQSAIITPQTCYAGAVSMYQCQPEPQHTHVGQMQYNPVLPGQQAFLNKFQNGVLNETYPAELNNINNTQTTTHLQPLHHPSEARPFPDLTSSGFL
# Method in brief: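 A multiplexed format paired cell viability (CellTiter-Fluor fluorescence) with AhR-dependent luciferase output (ONE-Glo luminescence) in the same wells of HepG2 DRE-luc cells after 24 h compound exposure at 37C.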
# [2] = qHTS assay to identify small molecule antagonists of the retinoic acid receptor (RAR) signaling pathway (AID 1159552; active means well fitted curve in the direction sought with a large enough effect in the repeat runs; an effect the other way counts as inactive or inconclusive; further: nearly all actives have a fitted effect of over 50% in size; further: potency means the concentration at half of the fitted maximal effect)
# Method in brief: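 Antagonism of retinol-induced RARE reporter activity was measured in C3RL4 cells. Exposure to compounds and 1 uM final retinol lasted 6 hr at 37 C, with luminescence as endpoint.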
# [3] = qHTS assay to identify small molecule agonists of H2AX (AID 1224845; active means well fitted activation curve with a large enough effect in the signal ratio in the repeat runs, not every such curve was filed as active; the % refers to the signal ratio)
# Method in brief: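 Wild-type CHO-K1 cells plated overnight, then exposed 3 hr at 37C to compounds at 15 concentrations (0.76% DMSO). Lysed, then HTRF anti-pH2AX(S139)-cryptate/anti-H2AX-d2 detection after 24 hr at room temperature; emissions 665 and 620 nm.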
# [4] = Caspase-3/7 induction in HepG2 cells by small molecules, qHTS assay (AID 1346978; active means well fitted curve in the direction sought with a large enough effect in the repeat runs; an effect the other way counts as inactive or inconclusive; further: nearly all actives have a fitted effect of over 15% in size; further: potency means the concentration at half of the fitted maximal effect)
# Method in brief: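 Wild-type HepG2 cells (2,000/well) were settled 5 h at 37 C, 5% CO2, then exposed to compounds in DMSO for 17 h. Caspase-3/7 activity was read by luminescence 30 min after adding Caspase-Glo 3/7 reagent at room temperature.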
# [5] = target: Acetylcholinesterase (Homo sapiens) (UniProt P22303); experiment: Acetylcholinesterase (AChE) small molecule antagonists: colormetric cell-based qHTS assay (AID 1347395); further: nearly all actives have a fitted effect of over 30% in size
# Acetylcholinesterase (Homo sapiens), sequence (P22303 whole entry, looked up): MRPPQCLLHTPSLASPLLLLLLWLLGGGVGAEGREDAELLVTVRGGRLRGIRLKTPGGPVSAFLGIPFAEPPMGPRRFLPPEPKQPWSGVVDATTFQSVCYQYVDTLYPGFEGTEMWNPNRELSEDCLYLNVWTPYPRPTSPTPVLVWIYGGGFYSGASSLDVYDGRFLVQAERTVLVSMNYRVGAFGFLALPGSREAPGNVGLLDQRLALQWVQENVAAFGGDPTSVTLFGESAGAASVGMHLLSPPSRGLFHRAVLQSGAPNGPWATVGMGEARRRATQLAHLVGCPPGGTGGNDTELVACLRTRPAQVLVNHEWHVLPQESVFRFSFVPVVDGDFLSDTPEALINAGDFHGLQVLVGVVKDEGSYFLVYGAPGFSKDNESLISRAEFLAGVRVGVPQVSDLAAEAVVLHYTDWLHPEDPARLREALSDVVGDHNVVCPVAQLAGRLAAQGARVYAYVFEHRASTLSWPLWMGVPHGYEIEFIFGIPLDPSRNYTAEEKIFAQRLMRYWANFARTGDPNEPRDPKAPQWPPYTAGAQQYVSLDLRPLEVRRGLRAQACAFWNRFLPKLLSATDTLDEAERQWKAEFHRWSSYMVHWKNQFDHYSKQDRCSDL
# Method in brief: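 Homogeneous whole-cell format. SH-SY5Y cells seeded overnight, dosed with compound (30 min, 37 C, 5% CO2), then given DTNB/acetylthiocholine cocktail for 90 min at 37 C; colorimetric signal.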
# [6] = target: Acetylcholinesterase (Homo sapiens) (UniProt P22303); experiment: Acetylcholinesterase (AChE) small molecule antagonists: enzyme-based qHTS assay (AID 1347397); settings: Potency: AChE enzyme activity inhibition; outcome: AChE enzyme activity inhibition; further: nearly all actives have a fitted effect of over 55% in size
# Method in brief: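 Compound or DMSO vehicle was pin-transferred onto recombinant human AChE (50 mU/mL as dispensed) and left 30 min at room temperature. Acetylthiocholine with DTNB then started the reaction, read colorimetrically 10 min later.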
# [7] = target: Acetylcholinesterase (Homo sapiens) (UniProt P22303); experiment: Acetylcholinesterase (AChE) small molecule antagonists: fluorescence cell-based qHTS assay (AID 1347398); settings: Potency: AChE activity; outcome: AChE activity; further: nearly all actives have a fitted effect of over 50% in size
# Method in brief: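 Using neuroblastoma SH-SY5Y cells as the enzyme source, test chemicals are preincubated 30 min at 37 C; AChE-driven acetylthiocholine cleavage is then quantified by thiocholine-dependent Thiolite Green fluorescence after 40 min at room temperature.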
# [8] = target: Acetylcholinesterase (Homo sapiens) (UniProt P22303); experiment: Acetylcholinesterase (AChE) small molecule antagonists: enzyme-based qHTS assay with human liver microsomes (AID 1347399); settings: Potency: qHTS inhibition; outcome: qHTS inhibition; further: nearly all actives have a fitted effect of over 60% in size
# Method in brief: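 Recombinant human AChE (50 mU/mL in the enzyme mix) and human liver microsomes (0.25 mg/mL final) were preincubated with compound and NADPH (0.25 mg/mL final) for 30 min at 37 C. Acetylthiocholine/DTNB was then added; thiocholine was read colorimetrically after 10 min at room temperature.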
# [9] = qHTS assay to identify small molecule agonists of the estrogen related receptor signaling pathway with the pleiotropic PPARgamma coactivator (PGC) from Tox21 10K library (AID 1224842; active means well fitted curve in the direction sought with a large enough effect in the repeat runs; an effect the other way counts as inactive or inconclusive; further: nearly all actives have a fitted effect of over 15% in size)
# Method in brief: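 PGC/ERR reporter cells (NTP line) were seeded 2,000 per well, rested 6 h at 37 C/5% CO2, then pin-dosed with compounds in DMSO for 18 h at 37 C; luciferase read by One-Glo luminescence after 30 min at room temperature.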
# [10] = qHTS assay to identify small molecule agonists of the estrogen related receptor (ERR) signaling pathway from Tox21 library (AID 1224849); settings: ERR reporter cell line, ONE-Glo luciferase, 18 h; at 92.4 µM (top of the series) unless noted; further: nearly all actives have a fitted effect of over 15% in size
# Method in brief: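 Luminescence readout (ONE-Glo, 30 min RT) after 18 h compound exposure at 37 C of NTP-supplied ERR reporter cells; cells were plated 6 h before compound addition by pin tool.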
# [11] = A CellTox Green Cytotoxicity Assay to monitor cytotoxicity in HepG2 cells - 0 hour (AID 1224882; active means well fitted curve in the direction sought with a large enough effect in the repeat runs; an effect the other way counts as inactive or inconclusive; further: nearly all actives have a fitted effect of over 35% in size)
# Method in brief: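 HepG2, 600 cells/well premixed w/ CellTox Green; 5 h settle, 37 C/5% CO2; pintool cpd add (DMSO); 37 C, 40 h; fluorescence read at 0, 8, 16, 24, 32, 40 h.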
# [12] = qHTS assay to identify small molecule HDAC inhibitors (AID 1259364; active means well fitted curve in the direction sought with a large enough effect in the repeat runs; an effect the other way counts as inactive or inconclusive;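 further: wild-type HCT-116 cells with endogenous class I/II HDAC activity; top concentration of the series differs between compounds; nearly all actives have a fitted effect of over 45% in size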)
# Method in brief: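 HCT-116 (wild type), 1,500 cells/well, overnight; compound 2 hr 37C 5% CO2; HDAC-Glo I/II reagent 30 min RT; luminescence readout.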
# [13] = qHTS assay to identify small molecule agonists of the sonic hedgehog signaling (Shh) pathway (AID 1259368)
# Method in brief: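 Read-out: firefly luciferase luminescence from a Gli1 response element reporter stably integrated in NIH/3T3-derived 3T3Gli1-Luc cells, measured 30 min at room temperature after reagent addition. Compound exposure lasted 24 hr at 37 C, 5% CO2.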
# [14] = Caspase-3/7 induction in CHO-K1 cells by small molecules, qHTS assay (AID 1346980; active means well fitted curve in the direction sought with a large enough effect in the repeat runs; an effect the other way counts as inactive or inconclusive; further: nearly all actives have a fitted effect of over 15% in size)
# Method in brief: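 Wild-type cells were seeded at 1,500 per well and settled 5 hr at 37 C, 5% CO2, then exposed to DMSO-dissolved compounds for 17 hr. Caspase-Glo 3/7 reagent was added, and luminescence was read after 30min at room temperature.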
# [15] = qHTS assay to identify small molecule antagonists of the estrogen related receptor (ERR) signaling pathway - cell viability counter screen (AID 1224818; active means well fitted curve in the direction sought with a large enough effect in the repeat runs; an effect the other way counts as inactive or inconclusive)
# Method in brief: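 Fluorescence from CellTiter-Fluor, read 30 min after reagent addition at 37 C, measured viability of ERR cells exposed to compounds for 17.5 h. Cells had settled 6 h before dosing.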
# [16] = qHTS assay to identify small molecule antagonists of the estrogen related receptor (ERR) signaling pathway (AID 1224819; active means well fitted curve in the direction sought with a large enough effect in the repeat runs; an effect the other way counts as inactive or inconclusive;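 further: luminescence from an ERR-driven luciferase reporter measured with One-Glo reagent; nearly all actives have a fitted effect of over 50% in size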)
# Method in brief: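 Luminescence readout (One-Glo, 30 min, RT) of ERR cell line after 18 h compound exposure at 37 C; cells seeded 2,000/well, pre-incubated 6 h, compounds pinned from DMSO stocks.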
# [17] = qHTS assay to identify small molecule agonists of the estrogen related receptor (ERR) signaling pathway (AID 1224820; active means well fitted curve in the direction sought with a large enough effect in the repeat runs; an effect the other way counts as inactive or inconclusive)
# Method in brief: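 Following a 6 h settling period, 2,000 ERR cells per well receive DMSO-dissolved compounds by pin tool and incubate 18 h at 37 C; agonist activity is scored from One-Glo luminescence read 30 min post-addition.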
# [18] = tested on: estrogen-related receptor alpha (ERRalpha) with PGC-1alpha coactivator, human; experiment: qHTS assay to identify small molecule antagonists of the estrogen related receptor signaling pathway with the pleiotropic PPARgamma coactivator (PGC) (AID 1224821);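 further: lower luminescence signal means antagonism of PGC/ERR signalling; nearly all actives have a fitted effect of over 50% in size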
# Method in brief: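 Screening used NTP's PGC/ERR cells, dosed via pin tool with compound in DMSO alongside positive and negative controls. After 18 h at 37 C, One-Glo reagent sat 30 min at room temperature before luminescence detection.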
# [19] = qHTS assay to identify small molecule antagonists of the estrogen related receptor signaling pathway with the pleiotropic PPARgamma coactivator (PGC) cell viability counter screen (AID 1224822; active means well fitted curve in the direction sought with a large enough effect in the repeat runs; an effect the other way counts as inactive or inconclusive)
# Method in brief: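 Fluorescence read-out of CellTiter-Fluor after 30 min at 37 C; PGC/ERR cells, 2,000 per well, had been exposed to DMSO-dissolved compounds for 17.5 h following a 6 h pre-incubation.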
smiles,measurement,setting,value
Brc1ccc(Br)c(Br)c1,Potency,Aromatase (Homo sapiens),inactive
same,Potency,[1],inactive
same,Potency,[2],inactive
same,Potency,[3],inactive
same,Potency,[4],inactive
same,Potency,[5],inactive
same,Potency,[6],inactive
same,Potency,[7],inactive
same,Potency,[8],inactive
O=[N+]([O-])c1cccc(Cl)c1Cl,Potency,[1],inactive
same,Potency,[2],inactive
same,Potency,[9],inactive
same,Potency,[5],inactive
same,Potency,[6],inactive
same,Potency,[7],inactive
Oc1ccc(Cl)cc1Cc1cc(Cl)ccc1O,Potency,Aromatase (Homo sapiens),31.2 µM (active)
same,Potency,[1],inactive
same,Potency,[2],26.6 µM (active)
same,Potency,[5],inactive
same,Potency,[6],inactive
same,Potency,[7],inactive
same,Potency,[8],inactive
Nc1cccc(C(F)(F)F)c1,Potency,Aromatase (Homo sapiens),inactive
same,Potency,[1],inactive
same,Potency,[2],inactive
same,Potency,[5],inactive
same,Potency,[7],inactive
same,Potency,[8],inactive
COc1ccc(CCN2CCC(Nc3nc4ccccc4n3Cc3ccc(F)cc3)CC2)cc1,Potency,Aromatase (Homo sapiens),21.1 µM (active)
same,Potency,[2],1.25 µM (active)
same,Potency,[4],26.6 µM (active)
Cc1cccc([N+](=O)[O-])c1C,Potency,Aromatase (Homo sapiens),inactive
same,Potency,[1],inactive
same,Potency,[2],inactive
same,Potency,[3],inactive
same,Potency,[4],inactive
same,Potency,[5],inactive
same,Potency,[6],inactive
same,Potency,[7],inactive
same,Potency,[8],inactive
Nc1cccc([N+](=O)[O-])c1,Potency,Aromatase (Homo sapiens),inactive
same,Potency,[2],inactive
same,Potency,[5],inactive
same,Potency,[6],inactive
same,Potency,[7],inactive
same,Potency,[8],inactive
CCCCCCCC#N,Potency,Aromatase (Homo sapiens),inactive
same,Potency,[2],inactive
same,Potency,[3],inactive
same,Potency,[4],inactive
same,Potency,[5],inactive
same,Potency,[6],inactive
same,Potency,[7],inactive
same,Potency,[8],inactive
Brc1c2ccccc2cc2ccccc12,Potency,Aromatase (Homo sapiens),inactive
same,Potency,[1],inactive
same,Potency,[2],inactive
same,Potency,[4],inactive
same,Potency,[5],inactive
same,Potency,[6],inactive
same,Potency,[7],inactive
same,Potency,[8],inactive
Brc1cc(Br)cc(Br)c1,Potency,[3],inactive
same,"activity change, positive = activation",[10],-1.12%
same,Potency,[4],inactive
same,Potency,[6],inactive
same,Potency,[7],inactive
same,Potency,[8],inactive
C=CC(=O)OCCCCCCCC(C)C,Potency,Aromatase (Homo sapiens),inactive
same,Potency,[1],inactive
same,Potency,[2],inactive
same,Potency,[3],inactive
same,Potency,[5],inactive
same,Potency,[6],inactive
same,Potency,[7],inactive
same,Potency,[8],inactive
C1=CC2C3C=CC(C3)C2C1 (stereo unspecified),Potency,Aromatase (Homo sapiens),inactive
same,Potency,[2],inactive
same,Potency,[5],inactive
same,Potency,[6],inactive
same,Potency,[7],inactive
same,Potency,[8],inactive
Clc1ccccc1-c1ccccc1Cl,Potency,Aromatase (Homo sapiens),78.1 µM (active)
same,Potency,[1],inactive
same,Potency,[2],inactive
same,Potency,[11],inactive
same,outcome,[12],inactive
same,outcome,[13],inactive
same,Potency,[4],inactive
same,outcome,[14],inactive
same,Potency,[5],inactive
same,Potency,[6],inactive
same,Potency,[7],inactive
same,Potency,[8],inactive
Oc1cc(Cl)cc(Cl)c1Cl,Potency,[1],24.9 µM (active)
same,Potency,[2],62.6 µM (active)
same,Potency,[4],inactive
same,Potency,[5],inactive
same,Potency,[6],inactive
same,Potency,[7],inactive
same,Potency,[8],inactive
NC(=NCCC[C@H](N)C(=O)O)N[N+](=O)[O-],Potency,[15],inactive
same,Potency,[16],inactive
same,Potency,[17],inactive
same,Potency,[18],inactive
same,Potency,[19],inactive
